Screening results: PubChem BioAssay, several laboratories
Shown are actives, neighbours in structure and some others; about 2% of the full set was active somewhere.
EP2 antag: human EP2 receptor antagonists, primary screen, TR-FRET cAMP, C6 glioma cells | AID 1422, 2008 | inhibition, % at 25 µM | Prostaglandin E2 receptor EP2 subtype (Homo sapiens), P43116 | hit rate 0.52% among 260,000 | C6 glioma cells expressing human EP2; cells stimulated with saturating PGE2;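 active = percent inhibition above 40 after rounding to a whole number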;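 also: rat C6 glioma host cells with rolipram phosphodiesterase inhibitor present; the protocol text gives 20 µM as final concentration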
Target sequence (P43116 whole entry, looked up): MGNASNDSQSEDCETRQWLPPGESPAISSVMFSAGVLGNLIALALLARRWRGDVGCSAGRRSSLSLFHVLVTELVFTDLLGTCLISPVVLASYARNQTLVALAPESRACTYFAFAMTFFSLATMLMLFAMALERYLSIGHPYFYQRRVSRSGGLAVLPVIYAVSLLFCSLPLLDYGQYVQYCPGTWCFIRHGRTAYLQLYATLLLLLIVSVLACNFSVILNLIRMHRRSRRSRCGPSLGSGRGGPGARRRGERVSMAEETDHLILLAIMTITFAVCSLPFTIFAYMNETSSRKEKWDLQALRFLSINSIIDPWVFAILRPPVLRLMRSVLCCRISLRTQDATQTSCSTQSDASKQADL
S1P3 antag: S1P3 receptor antagonists, primary screen, cell-based. Sphingosine 1-phosphate receptor 3 (Homo sapiens), Q99500. CHO S1P3 NFAT-BLA reporter, FRET fluorescence, antagonist mode. inhibition, % at 4.98 µM. hit rate 0.27% among 170,000;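 active = inhibition above the plate cutoff, the mean inhibition of test wells on that plate plus 3 SD, cut at about 28% in these data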;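 also: cells challenged with S1P at its EC80 of 0.8 µM; blue over green emission ratio from cleaved BLA substrate after 4 h stimulation; 0% = S1P-stimulated wells and 100% = unstimulated DMSO-only wells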
S1P4 ag: S1P4 receptor agonists, primary screen, cell-based; Sphingosine 1-phosphate receptor 4 (Homo sapiens), O95977; S1P4-expressing cell line, agonist reporter assay; activation, % at 4.98 µM; hit rate 0.35% among 220,000; in the data active = activation above about 11%;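 also: 0% = DMSO vehicle and 100% = reference agonist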
Target sequence (O95977 whole entry, looked up): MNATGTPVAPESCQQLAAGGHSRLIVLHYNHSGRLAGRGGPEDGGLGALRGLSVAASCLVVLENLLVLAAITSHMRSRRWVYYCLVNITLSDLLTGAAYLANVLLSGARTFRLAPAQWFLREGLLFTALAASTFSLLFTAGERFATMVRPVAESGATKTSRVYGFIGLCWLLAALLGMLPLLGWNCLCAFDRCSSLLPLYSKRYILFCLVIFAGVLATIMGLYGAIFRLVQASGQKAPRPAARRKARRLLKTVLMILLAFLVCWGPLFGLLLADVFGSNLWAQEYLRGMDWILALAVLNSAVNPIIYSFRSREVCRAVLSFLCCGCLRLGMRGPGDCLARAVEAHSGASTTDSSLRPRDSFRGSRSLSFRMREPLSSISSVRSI
EP2 mod: EP2 receptor modulators, cAMP readout, primary screen, cell-based, HTRF cAMP, PGE2 stimulation; EP2-expressing cells, cAMP HTRF FRET, PGE2 co-stimulation; induction, % at 25 µM; hit rate 0.83% among 260,000;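 active = compounds whose cAMP rise, as percent of the full-agonist control response, exceeds 60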;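 also: rat C6 glioma line stably carrying human EP2 under a CMV promoter; the protocol text gives 20 µM as final concentration; 100% = response of wells given 1 µM PGE2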
S1P4 antag: S1P4 receptor antagonists, primary screen, cell-based | Sphingosine 1-phosphate receptor 4 (Homo sapiens), O95977 | S1P4-expressing cells, antagonist mode, reporter read-out | inhibition, % at 4.98 µM | hit rate 0.26% among 220,000 | AID 1510, 2009; in the data active = inhibition above about 29%;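 also: 0% = wells stimulated with agonist and 100% = vehicle wells without agonist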
EP2 cAMP induct: cAMP induction in EP2, EP4, beta2-AR and parental cells, confirmation, counter-screen for EP2 modulator project, cell-based, five parallel assays, C6 glioma, HEK293; shares compounds with EP2 mod; cAMP HTRF induction; plus low (about EC15) PGE2 agonist; calls only at 20 µM (by protocol); hit rate 47% among 1,300; AID 1080, 2008;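 active = cAMP induction above 50% in the main assay while under 30% in all four parallel counter assays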;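 also: rat C6 glioma cells stably expressing human EP2 receptor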
* marks the source's active call; other numbers are inactive results; i = inactive; nt = not tested or not shown; + = active, no number.

SMILES | EP2 antag | S1P3 antag | S1P4 ag | EP2 mod | S1P4 antag | EP2 cAMP induct
Fc1ccc(Sc2nc(-c3ccccc3)nnc2C(F)(F)F)cc1 | 9.4 | nt | 0.8 | 65.2* | 8.0 | i
CCc1ccc(C2c3[nH]c4ccccc4c3CCN2C(=O)CN2CCN(CC)CC2)cc1 (centres undefined) | 8.5 | -1.7 | -0.8 | -37.3 | -8.5 | nt
CCc1nn(CC(=O)Nc2c(C)nn(CC)c2C)c(=O)c2cc3ccsc3n12 | nt | nt | nt | -16.9 | nt | nt
CCOC(=O)CSc1nc(N)c(C#N)c(-c2ccccc2Cl)c1C#N | 10.0 | nt | nt | -28.3 | nt | nt
C#CC(=O)N(c1ccc2c(c1)OCCO2)C(C(=O)NC1CCCC1)c1ccccc1 (centres undefined) | 5.2 | nt | nt | -62.3 | nt | nt
COC(=O)CC1C(C)(C)C(OC(C)=O)[C@@H]2[C@@H](OC(C)=O)[C@]34O[C@@]2(O)[C@]1(C)C3CC[C@]1(C)C4=CC(=O)O[C@H]1c1ccoc1 (some centres undefined) | 9.2 | nt | nt | 53.2 | nt | i
CCCCN1C=C(C(=O)OC)C(c2ccccc2Cl)C(C(=O)OC)=C1 | 1.4 | -0.5 | 1.0 | 69.2* | -9.7 | +
CCSc1ncnc2sc3c(c12)CCC3 | 12.4 | nt | -2.7 | 73.3* | 6.6 | +
CC(NC(=O)Nc1ccccc1)C(c1ccccc1)N1CCOCC1 (centres undefined) | 5.0 | -10.9 | -0.9 | -6.6 | -23.0 | nt
CCOC(=O)c1cnc2c(C(F)(F)F)cccc2c1NCCCCCO | 11.6 | nt | nt | -51.0 | nt | nt
O=C(NCc1ccccc1)c1ccc(Br)o1 | 9.2 | -12.1 | 1.9 | 15.6 | -6.7 | nt
Cc1sc2ncnc(SCc3ccco3)c2c1C | 9.2 | -10.8 | -1.6 | 63.5* | -0.5 | +
O=C(COc1ccccc1)Nc1ccccc1Oc1ccccc1 | 4.1 | -11.3 | 0.4 | 72.1* | -9.2 | +
O=C(CSc1nnc(COc2ccccc2)n1-c1ccccc1)c1ccccc1 | 10.1 | nt | 0.0 | 50.5 | 3.4 | i
Brc1ccccc1Cn1c(-c2cscn2)nc2ccccc21 | 4.1 | nt | 0.4 | 79.5* | 8.0 | +
Cc1cccc(/C=C/c2nc3ccccc3c(=O)n2Cc2ccccc2)c1 | 1.1 | -0.6 | -2.2 | 69.1* | -4.3 | +
CCc1ccc(OCc2n[nH]c(=S)n2C(C)CCCC(C)C)cc1 (centres undefined) | 4.4 | -8.8 | 0.2 | 68.8* | -5.6 | +
Cc1cc2cc3c(cc2nc1SCC(=O)OC(C)C)OCO3 | nt | nt | -0.3 | 68.5* | 4.5 | +
Cn1cnc2c(N3CCCCC3)nccc21 | 15.1 | -2.0 | 0.2 | 7.5 | -5.5 | nt
O=c1c2cn[nH]c2nc(SCc2ccccc2F)n1-c1ccc(Br)cc1 | 12.8 | -0.1 | 0.3 | 83.1* | -1.5 | +
O=C(CC(SCc1ccco1)c1ccc(O)cc1)c1cccs1 (centres undefined) | 8.4 | -1.6 | -1.2 | 38.3 | 20.8 | nt
CCCN1C2CCCC1CC(NC(=O)Nc1ccccc1-c1ccccc1)C2 (centres undefined) | 9.9 | nt | nt | -34.4 | nt | nt
CCCc1nnc(NC(=O)CCCOc2ccc(Cl)cc2Cl)s1 | 7.4 | nt | nt | 10.3 | nt | nt
CC(NC(=O)CCN1Cc2ccccc2C1=O)c1ccc2c(c1)CCC2 (centres undefined) | 5.6 | nt | nt | -42.4 | nt | nt
CC(=O)Nc1ccc2nc(SCC(=O)N3CCCCC3)sc2c1 | 8.2 | nt | nt | -46.1 | nt | nt
SMILES | EP2 antag | S1P3 antag | S1P4 ag | EP2 mod | S1P4 antag | EP2 cAMP induct
CCOC1(OCC)C(c2ccc(Cl)cc2)C(C#N)(C#N)C1(OCC)OCC (centres undefined) | nt | nt | -0.4 | 32.8 | 15.9 | nt
CCn1c2ccccc2c2nc3ccccc3nc21 | 5.7 | 4.2 | -1.6 | 62.4* | -19.6 | i
COc1cccc(CC(=O)NC(C)C2COc3ccccc3O2)c1 (centres undefined) | 11.7 | nt | nt | -57.5 | nt | nt
Cn1c(=O)c2c(SCc3cccnc3)nc(CC(C)(C)C)nc2n(C)c1=O | 6.3 | 19.4 | 0.3 | 58.8 | -15.4 | +
CC(C)(C)OC(=O)N1CCC[C@@H]1C(=O)c1nccs1 | nt | nt | nt | 2.5 | nt | nt
Cc1nc2c3cc(F)ccc3n(Cc3ccccc3)c2s1 | 1.7 | 3.0 | -0.7 | 71.8* | -0.5 | +
CN(C)c1ncc(S(=O)(=O)c2ccc(Cl)cc2)c(-c2ccccc2)n1 | 4.4 | nt | 0.1 | 80.2* | -4.6 | +
COC(=O)c1[nH]c2ccccc2c1NS(=O)(=O)c1ccc(F)c(C)c1 | 4.3 | 29.2 | 0.8 | 77.1* | -8.9 | +
CCc1ccc(C2C(C(=O)c3ccco3)=C(O)C(=O)N2CC2CCCO2)cc1 (centres undefined) | 21.9 | nt | nt | 29.8 | nt | nt
CCOC(=O)C1CCCN(c2ncnc3c2[nH]c2cccc(OC)c23)C1 (centres undefined) | 9.8 | 11.5 | 0.1 | 41.5 | 1.9 | nt
CCCCOc1ccccc1C1C(C(=O)OC)=C(C)N(C)C(C)=C1C(=O)OC | 13.2 | -6.6 | -0.3 | 93.9* | -5.0 | +
Cc1cc(C)c(C#N)c(SCC(=O)Nc2ccc(Br)cc2Br)n1 | 12.3 | nt | nt | -96.4 | nt | nt
Cc1ccc2cc(CN(Cc3nnnn3CCc3ccccc3)C3CCCCC3)c(=O)[nH]c2c1C | 9.1 | nt | nt | 53.8 | nt | nt
Cn1c(=O)c2c(ncn2CCSS(=O)(=O)O)n(C)c1=O | 6.3 | nt | nt | 60.8* | nt | i
CCOC(=O)C1CCCN(C(=O)c2ccc(C)cc2O)C1 (centres undefined) | 5.5 | nt | 2.0 | 65.8* | 12.3 | i
FC(F)(F)c1cc(CO[C@H]2CCCN[C@H]2c2ccccc2)cc(C(F)(F)F)c1 | 13.8 | nt | nt | 68.0* | nt | i
COCC(=O)Cc1csc(NC(=O)CSc2ncnc3c2cnn3-c2ccccc2)n1 | 11.2 | nt | nt | -4.8 | nt | nt
CCn1nnc(-c2ccccc2NC(=O)c2cc(OC)cc(OC)c2)n1 | 3.1 | -22.9 | -0.1 | 73.9* | -22.6 | +
CCS(=O)(=O)N(CC(=O)Nc1sc(C)c(C)c1C(N)=O)Cc1ccccc1 | 9.7 | nt | nt | 3.1 | nt | nt
Cc1ccc(N(Cc2ccccc2)Cc2ccccc2)cc1 | 9.9 | nt | nt | 51.5 | nt | i
CCOC(=O)c1sc(NC(=O)CSc2nnc3cc(C)c4cc(C)cc(C)c4n23)nc1C | 13.8 | nt | nt | 2.6 | nt | nt
Cc1cc(C)c2cc(CN(Cc3cccs3)C(=O)NC3CCCCC3)c(=O)[nH]c2c1 | 15.8 | nt | nt | 33.8 | nt | nt
CC(=O)N(c1cccc(Br)c1)C1C=CS(=O)(=O)C1 (centres undefined) | 13.8 | 12.4 | -1.5 | 69.5* | 3.7 | i
Cc1ccc(NC(=O)C(C)Oc2ccc3c(C)cc(=O)oc3c2)cc1C (centres undefined) | 4.7 | nt | nt | -7.0 | nt | nt
O=C(Nc1ccccc1Oc1ccccc1)c1ccccc1F | 5.2 | -12.7 | 0.8 | 68.1* | -15.8 | i
Cc1noc(C)c1CSc1ncnc2sc3c(c12)CCCCC3 | 9.1 | -4.8 | 0.6 | 55.9 | -14.1 | +
CCOC(=O)C1CCCN(Cc2ccccc2F)C1 (centres undefined) | 1.6 | 14.0 | 1.8 | 17.2 | -13.9 | nt
Cn1cnnc1Sc1nc2ccccc2nc1NS(=O)(=O)c1ccccc1 | 9.6 | 0.7 | -0.8 | 30.4 | -9.2 | nt
O=c1[nH]c2cc3c(cc2cc1CN(Cc1cccnc1)C(=S)Nc1ccccc1)OCO3 | 10.3 | nt | nt | -20.9 | nt | nt
